Compounds without any hit were thinned out: in the full panel of roughly 83,000, 20% have a hit.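 Compound tested at a single concentration for 48 hours in 96-well plates; a percent growth value below 10 was scored as active.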 Values without a mark were called inactive. Calls of active or inactive are those of the source.

The values that follow come from PubChem BioAssay (NCI).

Among the test systems are EKVX NSCLC; UO-31 renal; TK-10 renal; ACHN renal; CAKI-1 renal; A498 renal; CCRF-CEM leukemia; MOLT-4 leukemia; SR leukemia; RPMI-8226 leukemia; OVCAR-5 ovarian; OVCAR-4 ovarian; SK-OV-3 ovarian; IGROV1 ovarian; OVCAR-3 ovarian; HS 578T breast; NCI/ADR-RES ovarian; SN12C renal; OVCAR-8 ovarian.
What all share (assay): NCI-60 one-dose screen, 48 h (100 = growth as untreated, 0 = no growth, -100 = all killed)
Holding throughout (conditions): 10 µM unless noted

On to `N[C@H]1CCC[C@@H]1NCCCCN1C(=O)c2cccc3cccc(c23)C1=O`, for which the growth was 84.6% in the experiment on EKVX NSCLC; 60.3% in the experiment with UO-31 renal; 65.8% with TK-10 renal; 44.9% in the experiment with ACHN renal; 84.4% with CAKI-1 renal; 40.5% in the experiment with A498 renal. In addition, the growth in the experiment with CCRF-CEM leukemia was 84.5%; with MOLT-4 leukemia it was 20.2%; in the experiment on SR leukemia it was 20%; in the experiment with RPMI-8226 leukemia it was 75.1%; in the experiment with OVCAR-5 ovarian, 74%; in the experiment with OVCAR-4 ovarian, 36%. For the same molecule, the growth is 95.2% with SK-OV-3 ovarian; 39.3% with IGROV1 ovarian; 61.3% with OVCAR-3 ovarian; 68.2% in the experiment on HS 578T breast; 79.1% in the experiment on NCI/ADR-RES ovarian.
In the case of `O=C(CC1Sc2ccccc2NC1=O)NNc1ccc(F)cc1` (stereo not given), the growth with EKVX NSCLC is 75.9%; with SN12C renal it was 89.5%; in the experiment on UO-31 renal, 48.4%; with TK-10 renal, 121%; with CAKI-1 renal it was 69%; with A498 renal, 91.7%. In addition, the growth in the experiment with CCRF-CEM leukemia is 7.39% (active); in the experiment with MOLT-4 leukemia, 45.8%; in the experiment on SR leukemia it was 83.5%; in the experiment with RPMI-8226 leukemia it was 78.7%; with OVCAR-5 ovarian, 76.3%; in the experiment on OVCAR-4 ovarian it was 72%. Further, the growth is 92.5% in the experiment with SK-OV-3 ovarian; 70.3% in the experiment on IGROV1 ovarian; 84.8% with OVCAR-3 ovarian; 82.4% in the experiment with HS 578T breast; 44.1% with NCI/ADR-RES ovarian.
Regarding `CCNCCNc1cc(-c2ccc(Cl)cc2)c(C#N)c2nc3ccccc3n12`, the growth in the experiment with EKVX NSCLC was 11.2%; in the experiment on SN12C renal, 44.9%; with UO-31 renal, -95.2% (active); in the experiment with TK-10 renal, -20.3% (active); in the experiment with ACHN renal it was -60% (active); in the experiment on CAKI-1 renal, 39.5%. The growth in the experiment with A498 renal is 2.87% (active); in the experiment with CCRF-CEM leukemia, -21.3% (active); in the experiment with MOLT-4 leukemia, -28.7% (active); in the experiment with RPMI-8226 leukemia it was -19.4% (active); with OVCAR-8 ovarian, 10.7%; in the experiment with OVCAR-5 ovarian, 4.7% (active). Also, the growth in the experiment with OVCAR-4 ovarian was -9.51% (active); in the experiment with SK-OV-3 ovarian, 31.5%; with IGROV1 ovarian, 22.4%; in the experiment on OVCAR-3 ovarian, -78.2% (active); with HS 578T breast, -36% (active); with NCI/ADR-RES ovarian it was 22.6%.
Take `NC(=O)CC1(O)C=C(Br)C(=O)C(Br)=C1`: the growth in the experiment with EKVX NSCLC is 91.4%; in the experiment with SN12C renal, 117%; in the experiment on UO-31 renal, -53.6% (active); with TK-10 renal, 17.1%; in the experiment with ACHN renal it was -59.4% (active); in the experiment on CAKI-1 renal it was -10.2% (active). For the same molecule, the growth with CCRF-CEM leukemia was -45% (active); in the experiment on MOLT-4 leukemia, -53% (active); with RPMI-8226 leukemia, -31.3% (active); in the experiment on OVCAR-8 ovarian, 95.9%; in the experiment with OVCAR-5 ovarian, 70.2%; with OVCAR-4 ovarian, 34.7%. The figures for the growth with SK-OV-3 ovarian and in the experiment on IGROV1 ovarian were 99.1% and 82.2%, respectively.
`CCNCCNc1cc(-c2cccc(C(F)(F)F)c2)c(C#N)c2nc3ccccc3n12`: the growth in the experiment with EKVX NSCLC is -89.5% (active); with SN12C renal, -47% (active); in the experiment with UO-31 renal, -81.8% (active); with TK-10 renal, -92.9% (active); with ACHN renal, -100% (active); with CAKI-1 renal, -70.8% (active). Further, the growth with A498 renal is 81.4%; with CCRF-CEM leukemia, -12.3% (active); with MOLT-4 leukemia, -33.2% (active); in the experiment with RPMI-8226 leukemia, -29.3% (active); in the experiment on OVCAR-8 ovarian, -39.7% (active); with OVCAR-5 ovarian, -79.3% (active). The growth with OVCAR-4 ovarian is -83% (active); in the experiment with SK-OV-3 ovarian, -97.2% (active); in the experiment with IGROV1 ovarian it was -74.2% (active); with OVCAR-3 ovarian it was -86.7% (active); in the experiment on HS 578T breast, -48.3% (active); in the experiment on NCI/ADR-RES ovarian, -55% (active).
Turning to `O=C1CSC(c2ccccc2O)N1c1nnc(Cn2cnnc2)o1` (stereo not given), the growth was 81.8% in the experiment with EKVX NSCLC; 79.6% with SN12C renal; 46.7% in the experiment on UO-31 renal; 145% with TK-10 renal; 89.4% in the experiment with ACHN renal; 71.3% in the experiment on CAKI-1 renal. Also, the growth in the experiment on A498 renal is 106%; with CCRF-CEM leukemia, 23%; with MOLT-4 leukemia, 61.5%; with SR leukemia, 72.4%; with RPMI-8226 leukemia, 71.1%; with OVCAR-5 ovarian, 78.1%. The growth in the experiment on OVCAR-4 ovarian is 86.4%; with SK-OV-3 ovarian, 88.3%; in the experiment on IGROV1 ovarian it was 73.9%; with OVCAR-3 ovarian it was 91.2%; in the experiment with HS 578T breast, 88.1%; with NCI/ADR-RES ovarian, 68.9%.
In the case of `CN(C)c1ccc(C#Cc2c(F)cccc2Cl)cc1`, the growth with EKVX NSCLC was 63.5%; with SN12C renal it was 82.2%; with UO-31 renal, 41.2%; in the experiment on TK-10 renal it was 96.8%; in the experiment on ACHN renal, 83.5%; in the experiment with CAKI-1 renal it was 82.4%. In addition, the growth in the experiment with A498 renal was 42.6%; with MOLT-4 leukemia it was 89.4%; in the experiment on SR leukemia, 94.3%; with RPMI-8226 leukemia it was 91.3%; with OVCAR-5 ovarian it was 99.2%; in the experiment with OVCAR-4 ovarian it was 72%. For the same molecule, the growth was 79% with SK-OV-3 ovarian; 47.2% with IGROV1 ovarian; 90.6% in the experiment on OVCAR-3 ovarian; 94.5% in the experiment on HS 578T breast; 85.3% in the experiment on NCI/ADR-RES ovarian.
For `O=C1C2=C(CCN(Cc3ccccc3)C2)N2CCN=C2N1Cc1ccc(F)cc1F`, the growth in the experiment on EKVX NSCLC was 30.2%; in the experiment with SN12C renal, 28.8%; in the experiment on UO-31 renal, 32.5%; in the experiment with TK-10 renal, 44.8%; with ACHN renal it was 35.6%; with CAKI-1 renal it was 32.9%. Moreover, the growth in the experiment on A498 renal was 14.6%; in the experiment on MOLT-4 leukemia, 74.1%; in the experiment on SR leukemia, 55.5%; with RPMI-8226 leukemia, 19.3%; in the experiment with OVCAR-8 ovarian it was 17.4%; in the experiment on OVCAR-5 ovarian, 56.4%. The growth with OVCAR-4 ovarian was -2.31% (active); in the experiment on SK-OV-3 ovarian it was 27.8%; in the experiment on IGROV1 ovarian, 47.5%; with OVCAR-3 ovarian, 26.8%; in the experiment on HS 578T breast, 45.8%; in the experiment with NCI/ADR-RES ovarian, 20.1%.
For `CCN(CC)S(=O)(=O)c1ccc(O)c(NC(=O)c2[nH]c(C)c(C(C)=O)c2CCc2ccc(Cl)cc2)c1`, the growth with EKVX NSCLC is 78%; in the experiment with SN12C renal, 43%; with UO-31 renal it was 23.5%; with TK-10 renal, 53.9%; in the experiment with ACHN renal, 36.2%; in the experiment on CAKI-1 renal, 56.8%. Moreover, the growth in the experiment on A498 renal was 26%; in the experiment with CCRF-CEM leukemia it was 62%; in the experiment on MOLT-4 leukemia, 28.3%; with RPMI-8226 leukemia, 28.3%; in the experiment on OVCAR-8 ovarian it was 37.5%; in the experiment on OVCAR-5 ovarian, 92.7%. Also, the growth with OVCAR-4 ovarian was 15.2%; with SK-OV-3 ovarian, 37.8%; in the experiment on IGROV1 ovarian, 45.5%; in the experiment with OVCAR-3 ovarian it was 24.1%; with HS 578T breast, 49.9%; in the experiment on NCI/ADR-RES ovarian it was 50.5%.
